Results on 14 compounds are retold here after PubChem BioAssay (NCATS).

Records with an inconclusive call do not appear. Calls of active or inactive are those of the source. Unless noted, the call rests on the fitted dose curve; in most records, active means well fitted curve in the direction sought with a large enough effect; inconclusive means small, poorly fitted or top-dose-only effect, or another doubt; inactive means no such curve, though single readings can be large; an effect the other way counts as inactive or inconclusive.

A short description of assay [1]: S16 Schwann cell viability assay (CellTiter-Glo assay) (AID 624031). Further: nearly all actives have a fitted effect of over 70% in size. Further: potency means the concentration at half of the fitted maximal effect. Put shortly:
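Native S16 rat Schwann cells in DMEM/10% FBS without phenol red were incubated overnight, then exposed to compounds for 24 h at 37 °C/5% CO2. Viability was read as ATP luminescence (CellTiter-Glo), normalized to no-cell wells and DMSO (0%).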
In general terms: ATP-based viability assays read luminescence as a measure of living cells.

Assay [2] in a line: S16 Schwann cell PMP22 intronic element firefly luciferase assay (AID 624032). Further: nearly all actives have a fitted effect of over 30% in size. Further: potency means the concentration at half of the fitted maximal effect. Put shortly: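 Rat S16 Schwann cells stably carrying a PMP22 intronic element-driven Fluc reporter were seeded overnight, then exposed to compounds for 24 h at 37 °C. Luminescence was normalized to PTC124 (positive control) and DMSO (0% activity).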
Assay [3] can be described thus: S16 Schwann cell PMP22 intronic element beta-lactamase assay (AID 624044; calls by dose curve; further: nearly all actives have a fitted effect of over 15% in size). Put shortly: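 Rat S16 Schwann cells with beta-Lac driven by a PMP22 intronic element, compound-treated 24 h at 37 °C. LiveBLAzer FRET B/G read: 460 nm normalized to potassium clavulanate vs DMSO; 535 nm FRET as viability; concentration-effect curves classified.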

Take `CC1=C(/C=C/C(C)=C/C=C/C(C)=C/C=C/C=C(C)/C=C/C=C(C)/C=C/C2=C(C)CCCC2(C)C)C(C)(C)CCC1`: the Potency entry in assay [1] and in assay [2] was “inactive” throughout.

Regarding `Cc1cn([C@H]2C[C@H](O)[C@@H](CO)O2)c(=O)[nH]c1=O`, the Potency entry in assay [1] was “inactive”.

Consider `NC(=O)c1ncn(C2OC(CO)C(O)C2O)n1` (centres undefined), for which the Potency result in assay [1], in assay [2] and in assay [3] was “inactive” each time.

Take `Nc1ncnc2c1ncn2[C@@H]1O[C@H](COP(=O)(O)OP(=O)(O)OP(=O)(O)O)[C@@H](O)[C@H]1O`: the Potency result in assay [1], in assay [2] and in assay [3] was “inactive” throughout.

Take `Cc1cc(C(=O)NNCc2ccccc2)no1`: the Potency result in assay [1], in assay [2] and in assay [3] was “inactive” throughout.

As for `COC(=O)C1=C(C#N)NC(C)=C(C(=O)OC(C)C)C1c1cccc([N+](=O)[O-])c1` (centres undefined), in assay [1], the Potency entry was “inactive”. Further, the Potency in assay [2] was 16.1 µM (active).

Consider `CC1(C)C(C=C(Cl)Cl)C1C(=O)OCc1cccc(Oc2ccccc2)c1` (centres undefined), for which the Potency result in assay [1], in assay [2] and in assay [3] was “inactive” in each case.

Consider `CCCCCCOc1ccc(C(=N)N(CCCC)CCCC)c2ccccc12`, for which the Potency in assay [1] is 16.1 µM (active); in assay [2] it was 22.8 µM (active).

Turning to `Cc1ccccc1`, in assay [1], the Potency entry is “inactive”.

`COc1ccc2c3c1O[C@H]1C[C@@H](O)C=C[C@@]31CCN(C)C2`: the Potency result in assay [1], in assay [2] and in assay [3] was “inactive” throughout.

For `O=C(O)c1cc(O)c2c(c1)[O][Bi][O]2`, the Potency result in assay [1], in assay [2] and in assay [3] was “inactive” in each case.

Regarding `CC(O)CO` (centres undefined), the Potency entry in assay [1], in assay [2] and in assay [3] was “inactive” throughout.

For the compound `C[C@]12CCC(=O)C=C1CC[C@@H]1[C@@H]2[C@@H](O)C[C@@]2(C)[C@H]1CC[C@]2(O)C(=O)COP(=O)(O)O`, the Potency entry in assay [1] and in assay [2] was “inactive” throughout.

On to `NC1C2CN(c3nc4c(cc3F)c(=O)c(C(=O)O)cn4-c3ccc(F)cc3F)CC12` (centres undefined), for which the Potency result in assay [1], in assay [2] and in assay [3] was “inactive” in each case.
